Several values for one entry are separate records, joined by “and”; a condition that tells them apart may be missing. Identical values can stand only once. In all, about 16,000 compounds went through this assay and about 2,600 (16%) were called active. Not shown: some 20% with an inconclusive outcome. Calls follow the shape of the dose curve; as a rule, active = well fitted curve in the direction sought with a large enough effect; inconclusive = small, poorly fitted or top-dose-only effect, or effect the other way; inactive = no such curve, though single readings can be large or run the other way. What follows is part of a selection rich in actives, with near analogues and random picks from the rest. More than one record can exist for a structure, and the calls need not agree.
Molecular target: Cytochrome P450 2D6 (Homo sapiens) (UniProt P10635)
Sequence (P10635 whole entry, looked up): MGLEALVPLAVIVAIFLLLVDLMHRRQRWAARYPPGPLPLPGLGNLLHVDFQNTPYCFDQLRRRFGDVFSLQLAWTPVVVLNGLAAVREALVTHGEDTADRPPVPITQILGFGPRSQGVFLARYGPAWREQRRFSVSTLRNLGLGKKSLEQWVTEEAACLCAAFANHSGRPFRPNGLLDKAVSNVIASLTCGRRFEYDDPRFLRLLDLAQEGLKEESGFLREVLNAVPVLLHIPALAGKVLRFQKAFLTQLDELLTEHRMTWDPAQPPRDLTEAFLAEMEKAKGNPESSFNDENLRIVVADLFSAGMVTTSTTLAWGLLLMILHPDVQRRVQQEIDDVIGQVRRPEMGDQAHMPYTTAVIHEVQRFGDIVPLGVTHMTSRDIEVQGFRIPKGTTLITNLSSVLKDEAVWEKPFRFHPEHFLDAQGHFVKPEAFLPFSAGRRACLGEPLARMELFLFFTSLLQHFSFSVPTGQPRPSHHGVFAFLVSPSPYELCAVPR
Assay: Cytochrome panel assay with activity outcomes
Settings: recombinant CYP, pro-luciferin dealkylation, luminescence, p450-cyp2d6; series mostly up to 57.1 µM
% is scaled to controls: 0 for no effect and ±100 for the full control effect.

| SMILES | AC50 | activity, negative = inhibition |
| --- | --- | --- |
| CN1CCc2cc(O)cc3c2[C@H]1Cc1ccc(O)c(O)c1-3 | inactive |  |
| C[C@@H]1CC[C@@H]2N(C1)C[C@H]1[C@@](O)([C@H](O)C[C@]3(O)[C@H]4CC[C@H]5[C@]6(O)O[C@]4(C[C@]13O)[C@@]5(C)CC[C@@H]6O)[C@@]2(C)O |  | 10.1% [at 11.4 µM] (inactive) |
| N#CC(C#N)=Cc1cc(O)c(O)c(O)c1 | inactive |  |
| CCc1ccccc1NC(=O)NC1CC2CCC(C1)N2Cc1cccs1 (configuration not stated) | 6.31 µM (active) |  |
| CC(C)[C@H](CO)Nc1nc(Nc2cccc(Cl)c2)c2ncn(C(C)C)c2n1 | inactive |  |
| CC1=CC(=O)C2=C(C)C[C@@H](O)[C@@H]3[C@@H](OC(=O)[C@H]3C)[C@H]12 | inactive |  |
| CCCn1c(=O)c2[nH]c(C3CCCC3)nc2n(CCCOC(=O)c2ccc(S(=O)(=O)F)cc2)c1=O | inactive |  |
| CS(=N)(=O)CC[C@@H](N)C(=O)O (some centres not stated) |  | 3.1% [at 25.6 µM] (inactive) |
| COCCCN1Cc2ccccc2C1=N | 12.6 µM (active) |  |
| Oc1ccc2c3c1O[C@H]1c4oc5ccccc5c4C[C@]4(O)[C@H](C2)N(CC2CC2)CC[C@@]314 | 1.26 µM (active) |  |
| CC1=C2C(=O)[C@@H]3[C@@H](CC=C4C[C@@H](O)CC[C@@]43C)[C@H]2CC[C@@]12O[C@H]1C[C@H](C)CN[C@H]1[C@@H]2C |  | 9.41% [at 11.4 µM] (inactive) |
| c1ccc(N2CC[C@@]3(CCCNC3)C2)nc1 | inactive |  |
| COc1cccc(-c2nc(CS(=O)CC(=O)N3CCC4(CC3)OCCO4)c(C)o2)c1 (configuration not stated) | inactive |  |
| CN(CCc1ccc(Cl)c(Cl)c1)[C@H]1CCCC[C@H]1N1CCCC1 | 0.00631 µM (active) |  |
| S=C(S)N1CCCC1 | inactive |  |
| CC(=O)OC1=CC2=CC[C@H]3[C@H]4CCC(=O)[C@@]4(C)CC(=O)[C@]3(S)[C@]2(C)CC1 |  | 0.557% [at 11.4 µM] (inactive) |
| Cc1cc(C)cc(C(=O)OC2C[C@H]3CC[C@@H](C2)N3C)c1 (some centres not stated) | 0.251 µM (active) |  |
| COc1cc(CN2CCN(C(=O)COc3ccccc3)CC2)cc(OC)c1OC | inactive |  |
| Cc1oc(-c2ccccc2F)nc1CS(=O)CC(=O)N1CCC2(CC1)OCCO2 (configuration not stated) | inactive |  |
| N[C@@H](CCCP(=O)(O)O)C(=O)O | inactive |  |
| O=[N+]([O-])c1cc(-c2ccc([As](=O)(O)O)cc2)ccc1[As](=O)(O)O |  | 14% [at 11.4 µM] (inactive) |
| c1ccc2c(c1)OC[C@@H](C1=NCCN1)O2 | 0.631 µM (active) |  |

| SMILES | AC50 | activity, negative = inhibition |
| --- | --- | --- |
| COc1ccc(C2NCc3ccc4c(c3-n3cccc32)OCO4)cc1OC (configuration not stated) | 0.398 µM (active) |  |
| CCCCCCCCCCCCCC(=O)O[C@H]1[C@@H](C)[C@@]2(O)[C@@H](C=C(CO)C[C@]3(O)C(=O)C(C)=C[C@@H]23)C2C(C)(C)[C@]21OC(C)=O (some centres not stated) | inactive |  |
| c1csc(CN2CCCC3(CCNCC3)C2)n1 | inactive |  |
| CCCCCC[C@H]1C(=O)O[C@H](C)[C@H](NC(=O)c2cccc(NC=O)c2O)C(=O)O[C@@H](C)[C@H]1OC(=O)CC(C)C |  | -19.5% [at 25.6 µM] (inactive) |
| Cc1cc[c]([Sb]2[O][C@H]([C@H](O)[C@H](O)C(=O)O)[C@@H](CO)[O]2)cc1 |  | 10.9% [at 11.4 µM] (inactive) |
| c1cc(CN2CCC3(CCNCC3)CC2)ccn1 | inactive |  |
| O=C1CN=C(c2cccs2)c2c(sc3c2CCCC3)N1 | 1 µM (active) |  |
| N[C@@H](CSC1c2ccccc2-c2ccccc21)C(=O)O |  | -14.3% [at 11.4 µM] (inactive) |
| Cc1cc2c(C(F)(F)F)cc(=O)oc2c2c1NCCC2 | inactive |  |
| CCN1C[C@@]2(COC)CC[C@H](OC)[C@]34[C@@H]1[C@]1(OCO[C@@]15C[C@@H](OC)C1C[C@H]3[C@H]5[C@@H]1OC)[C@H](O)[C@@H]24 | inactive |  |
| C=C1[C@@H]2C[C@@]3([C@H]1O)[C@H]1C[C@@H]4[C@@]5(C)CC[C@H](O)[C@]4([C@H]1N(CC)C5)[C@H]3C[C@H]2O | inactive |  |
| NCC[C@H](O)C(=O)N[C@H]1C[C@@H](N)[C@@H](O[C@H]2O[C@@H](CN)[C@@H](O)[C@@H](O)[C@@H]2N)[C@@H](O[C@H]2O[C@@H](CO)[C@@H](O)[C@@H]2O)[C@@H]1O | inactive |  |
| N[C@@H](Cn1ccc(=O)n(Cc2ccc(C(=O)O)cc2)c1=O)C(=O)O | inactive |  |
| Cc1ncsc1CCCl | 12.6 µM (active) |  |
| NCCc1ccc(S(=O)(=O)O)cc1[N+](=O)[O-] |  | -0.422% [at 11.4 µM] (inactive) |
| N[C@@H](Cn1cc(I)c(=O)[nH]c1=O)C(=O)O | inactive |  |
| O=C(CNS(=O)(=O)c1cccs1)N1CCC2(CC1)OCCO2 | inactive |  |
| COC(=O)[C@@H]1[C@@H]2C[C@H]3c4[nH]c5cc(OC)ccc5c4CCN3C[C@@H]2C[C@H](OC(=O)/C=C\c2cc(OC)c(OC)c(OC)c2)[C@H]1OC | inactive |  |
| CC(C)C[C@H]1C(=O)N2CCC[C@@H]2[C@]2(O)O[C@](NC(=O)[C@@H]3C=C4c5cccc6[nH]c(Br)c(c56)C[C@H]4N(C)C3)(C(C)C)C(=O)N12 | inactive |  |
| N[C@H](Cc1ccc(N(CCCl)CCCl)cc1)C(=O)O | inactive |  |
| C[C@]12N[C@@H](Cc3ccccc31)c1ccccc12 | inactive and 79.4 nM (active) and 5.01 µM (active) |  |
| C=C1[C@@H]2CC[C@H]3[C@@]4(C)C[C@@H](O[C@@H]5O[C@H](CO)[C@H](OS(=O)(=O)O)[C@@H](OS(=O)(=O)O)[C@@H]5OC(=O)CC(C)C)C[C@@H](C(=O)O)[C@H]4CC[C@@]3(C2)[C@H]1O | inactive |  |

| SMILES | AC50 | activity, negative = inhibition |
| --- | --- | --- |
| C=C[C@@H]1CN2CC[C@H]1C[C@H]2[C@H](O)c1ccnc2ccccc12 | 3.98 µM (active) |  |
| CN(C)C(=O)Oc1cccc([N+](C)(C)C)c1 | inactive |  |
| CC(C)COC(=O)OCN1C(=O)CN(CCN2CC(=O)N(COC(=O)OCC(C)C)C(=O)C2)CC1=O | inactive |  |
| O=C(CCCN1CCC2(CC1)C(=O)NCN2c1ccccc1)c1ccc(F)cc1 | 2.51 µM (active) and 1 µM (active) and 1.58 µM (active) |  |
| COc1ccc(C(=O)OC2C[C@H]3CC[C@@H](C2)N3C)cc1OC (some centres not stated) | 1 µM (active) |  |
| CCOP(=O)(OCC)C(NC(=O)C(Cl)Cl)C(Cl)(Cl)Cl (configuration not stated) | inactive |  |
| CC(C)C(=O)Nc1ccc([N+](=O)[O-])c(C(F)(F)F)c1 | inactive |  |
| O=C(O)Cc1cnc[nH]1 | inactive |  |
| C[C@@]12CC[C@@H]3[C@H](CCC4=CC(=O)CC[C@]43C)[C@@H]1CC[C@@H]2C(=O)Cn1cnc2c(=S)nc[nH]c21 |  | 7.22% [at 11.4 µM] (inactive) |
| Cc1ccc2cc3cc(C(=O)N4CCC5(CC4)OCCO5)oc3nc2c1 | inactive |  |
| CCCN(CCC)CCc1cccc2c1CC(=O)N2 | 3.16 µM (active) |  |
| O=C(C[n+]1ccc2ccccc2c1)c1ccc2ccc3ccccc3c2c1 | 0.794 µM (active) |  |
| N[C@H](Cc1o[nH]c(=O)c1Cl)C(=O)O | 0.158 µM (active) |  |
| O=C1C2CCN(CC2)C1(CO)CO | inactive |  |
| CCCCn1c(N)c(C(=O)NCc2cccs2)c2nc3ccccc3nc21 | 20 µM (active) |  |
| CC(=O)O[C@H]1C[C@@H](O[C@@H]2[C@H](C)O[C@H](O[C@@H]3[C@H](C)O[C@H](O[C@@H]4CC[C@@]5(C)[C@@H](CC[C@]6(C)[C@]5(C)C[C@H](O)[C@]5(C)[C@@H](C7=CC(=O)OC7)CC[C@@]56O)C4)C[C@@H]3O)C[C@@H]2O)O[C@@H](C)[C@H]1O[C@H]1O[C@@H](CO)[C@@H](O)[C@@H](O)[C@@H]1O | inactive |  |
| CCCN1CCC[C@H](c2cccc(O)c2)C1 | inactive |  |
| C[C@H](c1ccccc1)N1CCN([C@@H](C)c2ccccc2)CC1 | 0.0631 µM (active) |  |
| CS(=O)(=O)O[C@H]1CN2CCC1CC2 |  | 2.87% [at 11.4 µM] (inactive) |
| CCCCC/C=C\C/C=C\C/C=C\C/C=C\CCCC(=O)Nc1ccc(O)cc1 | inactive |  |
| C[C@@]12CC[C@H]3[C@@H](CC[C@@H]4C[C@H](O)CC[C@]43C)[C@H]1CC[C@H]2O | inactive |  |
| Cn1c(O)c(C(=N)COc2ccccc2)c(=O)n(C)c1=O | inactive |  |

| SMILES | AC50 | activity, negative = inhibition |
| --- | --- | --- |
| C[C@H]1[C@H](NC(=O)/C(=N/OC(C)(C)C(=O)O)c2csc(N)n2)C(=O)N1S(=O)(=O)O (stereo in doubt) | inactive |  |
| CCOC(=O)c1ncn2c1CN(C)C(=O)c1cc(F)ccc1-2 | inactive |  |
| COC1=C(C)C(=O)c2c(c(COC(N)=O)c3n2C[C@@H]2[C@@H]3N2C)C1=O (some centres not stated) | 1.58 µM (active) |  |
| c1ccc([C@H]2CNCc3ccccc32)cc1 | 5.01 µM (active) |  |
| O=C(Nc1cccc(F)c1)N1CCCC2(CCN(C(=O)Oc3ccccc3)CC2)C1 | inactive |  |
| COc1ccc(CNC(=O)/C=C\c2ccc3[nH]cc(CCN(C)C)c3c2)cc1 | inactive |  |
| c1ccc(C2CC2)c(OCC2=NCCN2)c1 | 25.1 µM (active) and 5.01 µM (active) |  |
| c1ccc(N2CCC3(CCNCC3)CC2)nc1 | 1.26 µM (active) |  |
| Cc1c2ccncc2c(C)c2c1[nH]c1ccccc12 | 6.31 µM (active) |  |
| C[C@@]12CC(=O)[C@H]3[C@@H](CCC4=CC(=O)CC[C@]43C)[C@H]1CCC2=O | inactive |  |
| CN=C(NC#N)NCCSCc1nc[nH]c1C | inactive |  |
| Cc1ccc(N=Nc2c(O)[nH]c(=O)[nH]c2=O)c([N+](=O)[O-])c1 | inactive |  |
| COc1cc([C@H]2c3cc4c(cc3[C@@H](O)[C@@H]3COC(=O)[C@H]23)OCO4)cc(OC)c1OC | inactive |  |
| C[N+]1(C)[C@@H]2CC[C@H]1CC(OC(=O)[C@@H](CO)c1ccccc1)C2 (some centres not stated) | inactive |  |
| Ic1ccccc1CN[C@@H]1C2CCN(CC2)[C@H]1C(c1ccccc1)c1ccccc1 | 0.0631 µM (active) |  |
| O=c1[nH]c(=O)n([C@H]2C[C@H](O)[C@H](CO)O2)cc1/C=C\Br | inactive |  |
| CC1(C)N=C(N)N=C(N)N1c1cccc(C(=O)Nc2ccc(S(=O)(=O)F)cc2)c1 | 2 µM (active) |  |
| C=C1[C@@H](O)C2C=CC[C@H](C)C(=O)[C@@](C)(O)C=C[C@@H](OC(C)=O)[C@@]23C(=O)N[C@H](Cc2ccccc2)[C@@H]3[C@@H]1C (some centres not stated) | inactive |  |
| NCCc1ccc(S(=O)(=O)F)cc1 | 39.8 µM (active) |  |
| C[C@]12CCC3c4ccc(OCC(=O)O)cc4CCC3C1CCC2=O (some centres not stated) |  | 12.6% [at 11.4 µM] (inactive) |
| C=C[C@]12CN(C)[C@H]3C1[C@@]1(C(=O)Nc4ccccc41)[C@H]1C[C@H]2[C@H]3CO1 | inactive |  |

Source: PubChem BioAssay AID1851 (National Center for Advancing Translational Sciences (NCATS), 2009)
